From the supplement of paper PMC10849652
Targets with a hit are over-represented here; the source holds about 8,800 in all. About 0.5% of all pairs of compound and target were hits.

What was measured:
Experiment in all cases: log2 fold change, soluble protein after heating vs DMSO (PISA); higher = thermal stabilisation; K562 lysate, 10 uM; active = over 0.2 and 3.5 SD of the protein, either way, in both replicates (recomputed)
erlotinib = compound: C#Cc1cccc(Nc2ncnc3cc(OCCOC)c(OCCOC)cc23)c1 [erlotinib]
Outline: (§1)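 Pellets of K562 cells were dounce-homogenised in PBS pH 7.4 with 1 mM MgCl2, and the crude extract was held at 1 mg/mL protein for a 30 min treatment with 10 μM compound. Aliquots were heated for 3 min over 48°C-58°C and pooled before NP-40 was added to 0.5% at 4°C. The supernatant from 21,000xg for 90 min was quantified by TMTpro 16plex LC-MS/MS with channel sums equalised. Values are reported from duplicates as log-two fold change in thermal stability relative to solvent controls.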

[1] = compound: C/C(=N\NC(=O)C1=CC(=CC=C1)S(=O)(=O)N2CCOCC2)/C3=C(C=CC(=C3)Cl)O
Outline: as §1

[2] = compound: C1=CC(=CC=C1C2=NC3=C(N2)C=C(C=C3)C(=O)N)OC4=CC=C(C=C4)Cl
Outline: as §1

[3] = compound: C1=CC2=C(C=CC(=C2)/C=C\3/C(=O)NC(=NCC4=CC=CS4)S3)N=C1
Outline: as §1

[4] = compound: C1=CC2=NC=CN=C2C=C1/C=C/3\C(=O)NC(=O)S3
Outline: as §1

[5] = compound: C1=CC=C(C=C1)C2=NC(=C(N2)C3=CC=NC=C3)C4=CC(=C(C=C4)Cl)O
Outline: as §1

[6] = compound: C1=CC=C2C(=C1)C3=NNC4=CC=CC(=C43)C2=O
Outline: as §1

[7] = compound: C1CCN(C1)C(=O)NC2=CC=CC(=C2)NC3=NC=C(C(=N3)NCCC4=CN=CN4)Br
Outline: as §1

[8] = compound: C1CN(CCC1(CC2=CC=C(C=C2)Cl)N)C3=NC=NC4=C3C=CN4
Outline: as §1

IRAK-1-4 Inhibitor I = compound: C1COCCN1CCN2C3=CC=CC=C3N=C2NC(=O)C4=CC(=CC=C4)[N+](=O)[O-] [IRAK-1-4 Inhibitor I]
Outline: as §1

Measured: log2 fold change

TTLL12 (UniProt Q14166)
inactive: erlotinib 0.006 | [1] 0.049 | [2] -0.047 | [3] 0.036 | [4] 0.027 | [5] 0.005 | [6] -0.023 | [7] 0 | [8] 0.021 | IRAK-1-4 Inhibitor I -0.016

TMPO (UniProt P42166)
inactive: erlotinib 0.026 | [1] -0.038 | [2] 0.012 | [3] -0.097 | [4] -0.03 | [5] -0.024 | [6] -0.026 | [7] -0.004 | [8] 0.005 | IRAK-1-4 Inhibitor I 0.008

UBR4 (UniProt Q5T4S7)
inactive: erlotinib 0 | [1] 0.039 | [2] -0.016 | [3] 0.017 | [4] -0.006 | [5] 0.008 | [6] -0.01 | [7] -0.021 | [8] 0.002 | IRAK-1-4 Inhibitor I -0.009

TFAP4 (UniProt Q01664)
UniProt Q01664, sequence (Q01664 whole entry, looked up): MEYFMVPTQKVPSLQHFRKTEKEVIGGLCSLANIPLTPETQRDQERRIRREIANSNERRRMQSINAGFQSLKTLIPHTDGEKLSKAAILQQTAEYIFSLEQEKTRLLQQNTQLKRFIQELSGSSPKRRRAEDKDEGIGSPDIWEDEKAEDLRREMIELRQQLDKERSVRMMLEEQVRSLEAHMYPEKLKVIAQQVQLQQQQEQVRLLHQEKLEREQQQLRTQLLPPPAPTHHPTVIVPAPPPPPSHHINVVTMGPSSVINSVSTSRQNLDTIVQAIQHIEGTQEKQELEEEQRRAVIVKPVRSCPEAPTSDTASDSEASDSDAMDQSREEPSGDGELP
inactive: erlotinib -0.063 | [1] -0.042 | [2] 0.017 | [3] -0.025 | [4] 0.018 | [5] -0.09 | [6] 0.055 | [7] 0.135 | [8] -0.016 | IRAK-1-4 Inhibitor I -0.061

TPM4 (UniProt P67936)
inactive: erlotinib 0.028 | [1] 0.048 | [2] 0.005 | [3] 0.058 | [4] -0.012 | [5] 0.001 | [6] 0.009 | [7] -0.064 | [8] -0.012 | IRAK-1-4 Inhibitor I 0.028

TSPAN13 (UniProt O95857)
UniProt O95857, sequence (O95857 whole entry, looked up): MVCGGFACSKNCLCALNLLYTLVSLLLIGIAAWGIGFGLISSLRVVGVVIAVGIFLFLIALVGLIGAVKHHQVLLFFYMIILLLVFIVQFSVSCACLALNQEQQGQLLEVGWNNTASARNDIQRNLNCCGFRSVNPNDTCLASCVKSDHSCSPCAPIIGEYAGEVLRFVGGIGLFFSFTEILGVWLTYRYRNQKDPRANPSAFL
inactive: erlotinib 0.002 | [1] 0.053 | [2] 0.06 | [3] 0.003 | [4] -0.002 | [5] 0.008 | [6] -0.167 | [7] 0.202 | [8] -0.053 | IRAK-1-4 Inhibitor I -0.051

TTK (UniProt P33981)
inactive: erlotinib -0.032 | [1] -0.1 | [2] 0.09 | [3] -0.034 | [4] 0.004 | [5] 0.039 | [6] 0.258 | [7] 0.054 | [8] -0.039 | IRAK-1-4 Inhibitor I -0.032

TMEM154 (UniProt Q6P9G4)
inactive: [5] 0.01 | [7] -0.096 | [8] 0.108 | IRAK-1-4 Inhibitor I 0.019

TASP1 (UniProt Q9H6P5)
inactive: erlotinib -0.013 | [2] -0.017 | [4] -0.102 | [5] -0.022 | [7] -0.062 | [8] 0.092 | IRAK-1-4 Inhibitor I 0.055

TCF3 (UniProt X6REB3)
inactive: [1] -0.006 | [3] -0.208 | [6] -0.192

TMSB4X (UniProt P62328)
UniProt P62328, sequence (P62328 whole entry, looked up): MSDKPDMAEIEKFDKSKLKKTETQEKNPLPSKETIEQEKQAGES
inactive: erlotinib 0.079 | [2] 0.084 | [4] -0.031 | [5] 0.002 | [7] 0.018 | [8] 0.085 | IRAK-1-4 Inhibitor I -0.083

TPD52L2 isoform 3 (UniProt O43399)
inactive: erlotinib 0.008 | [2] -0.036 | [4] -0.028 | [5] -0.049 | IRAK-1-4 Inhibitor I 0.029

TCF3 isoform 2 (UniProt P15923)
UniProt P15923, sequence (P15923 whole entry, looked up): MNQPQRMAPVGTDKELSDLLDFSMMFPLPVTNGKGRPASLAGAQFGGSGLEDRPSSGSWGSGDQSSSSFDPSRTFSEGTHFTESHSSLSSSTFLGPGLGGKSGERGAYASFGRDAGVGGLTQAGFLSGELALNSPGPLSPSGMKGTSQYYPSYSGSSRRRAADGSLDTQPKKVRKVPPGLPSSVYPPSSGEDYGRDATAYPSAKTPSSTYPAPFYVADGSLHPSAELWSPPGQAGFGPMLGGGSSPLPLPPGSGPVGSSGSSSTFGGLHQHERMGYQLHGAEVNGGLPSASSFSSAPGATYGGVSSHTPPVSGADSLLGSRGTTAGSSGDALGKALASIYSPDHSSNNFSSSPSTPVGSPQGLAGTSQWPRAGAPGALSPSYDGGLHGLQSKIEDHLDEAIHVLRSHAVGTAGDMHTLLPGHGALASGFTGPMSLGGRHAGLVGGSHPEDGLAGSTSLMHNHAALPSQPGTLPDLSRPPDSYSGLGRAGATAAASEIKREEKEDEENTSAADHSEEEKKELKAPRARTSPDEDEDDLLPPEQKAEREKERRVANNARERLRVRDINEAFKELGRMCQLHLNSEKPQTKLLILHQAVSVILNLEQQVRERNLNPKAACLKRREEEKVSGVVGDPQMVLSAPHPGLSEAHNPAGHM
inactive: erlotinib 0.131 | [2] -0.049 | [5] 0.154 | IRAK-1-4 Inhibitor I -0.249

TNIK (UniProt C9J338)
inactive: erlotinib 0.067 | [1] -0.048 | [2] 0.067 | [3] -0.071 | [4] -0.064 | [6] -0.112 | [7] -0.101 | [8] 0.064

UCP2 (UniProt P55851)
inactive: [1] 0.217 | [3] -0.114 | [5] 0.011 | [6] -0.025 | IRAK-1-4 Inhibitor I -0.026

TNFAIP3 (UniProt P21580)
inactive: erlotinib 0.018 | [2] 0.024 | [4] 0.03 | [5] -0.049 | [7] -0.296 | [8] 0.09 | IRAK-1-4 Inhibitor I 0.047

TMPO isoform 2 (UniProt P42167)
inactive: [1] -0.053 | [3] 0.044 | [4] 0.143 | [6] -0.121 | [7] 0.163 | [8] 0.038

TCF4 (UniProt P15884)
inactive: [5] 0.005 | [7] 0.234 | [8] -0.165 | IRAK-1-4 Inhibitor I -0.152

TRAF7 (UniProt Q6Q0C0)
inactive: [1] 0.006 | [3] -0.042 | [5] -0.026 | [6] -0.151 | [7] -0.05 | [8] 0.116 | IRAK-1-4 Inhibitor I -0.047

TUBB4A (UniProt P04350)
inactive: erlotinib 0.036 | [2] 0.015 | [4] -0.016 | [5] -0.066 | [7] 0.017 | [8] -0.001 | IRAK-1-4 Inhibitor I 0.086

TRIM3 (UniProt O75382)
active: [2] -0.909
inactive: erlotinib 0.129 | [1] 0.2 | [3] 0.098 | [6] 0.012 | [7] 0 | [8] -0.265

U2AF1L5 (UniProt P0DN76)
inactive: erlotinib -0.029 | [2] 0.044 | [5] -0.066 | [7] 0.109 | [8] -0.107 | IRAK-1-4 Inhibitor I 0.132

TSPAN3 (UniProt O60637)
inactive: erlotinib 0.002 | [1] 0.012 | [2] 0.058 | [3] -0.073 | [5] 0 | [6] -0.135 | [7] 0.006 | [8] 0.032 | IRAK-1-4 Inhibitor I 0.091

TNKS (UniProt O95271)
inactive: erlotinib 0.064 | [1] -0.024 | [2] -0.036 | [3] -0.005 | [5] 0.052 | [6] -0.01 | [7] -0.061 | [8] -0.02 | IRAK-1-4 Inhibitor I -0.073

UBIAD1 (UniProt Q9Y5Z9)
inactive: erlotinib 0.013 | [1] 0.16 | [2] -0.128 | [3] 0.092 | [5] 0.249 | [7] 0.023 | [8] 0.057 | IRAK-1-4 Inhibitor I -0.042
active: [6] 0.46

TLE3 isoform 5 (UniProt Q04726)
inactive: erlotinib 0.036 | [2] -0.068 | [4] 0.237 | [5] 0.06 | [7] -0.068 | [8] 0.01 | IRAK-1-4 Inhibitor I -0.021

UBAP2L isoform 1 (UniProt Q14157)
inactive: [4] 0.081 | [5] -0.367 | IRAK-1-4 Inhibitor I 0.084

UBAP2L (UniProt F8W726)
inactive: [1] -0.074 | [3] 0.048 | [6] 0.168

TRPM4 (UniProt Q8TD43)
UniProt Q8TD43, sequence (Q8TD43 whole entry, looked up): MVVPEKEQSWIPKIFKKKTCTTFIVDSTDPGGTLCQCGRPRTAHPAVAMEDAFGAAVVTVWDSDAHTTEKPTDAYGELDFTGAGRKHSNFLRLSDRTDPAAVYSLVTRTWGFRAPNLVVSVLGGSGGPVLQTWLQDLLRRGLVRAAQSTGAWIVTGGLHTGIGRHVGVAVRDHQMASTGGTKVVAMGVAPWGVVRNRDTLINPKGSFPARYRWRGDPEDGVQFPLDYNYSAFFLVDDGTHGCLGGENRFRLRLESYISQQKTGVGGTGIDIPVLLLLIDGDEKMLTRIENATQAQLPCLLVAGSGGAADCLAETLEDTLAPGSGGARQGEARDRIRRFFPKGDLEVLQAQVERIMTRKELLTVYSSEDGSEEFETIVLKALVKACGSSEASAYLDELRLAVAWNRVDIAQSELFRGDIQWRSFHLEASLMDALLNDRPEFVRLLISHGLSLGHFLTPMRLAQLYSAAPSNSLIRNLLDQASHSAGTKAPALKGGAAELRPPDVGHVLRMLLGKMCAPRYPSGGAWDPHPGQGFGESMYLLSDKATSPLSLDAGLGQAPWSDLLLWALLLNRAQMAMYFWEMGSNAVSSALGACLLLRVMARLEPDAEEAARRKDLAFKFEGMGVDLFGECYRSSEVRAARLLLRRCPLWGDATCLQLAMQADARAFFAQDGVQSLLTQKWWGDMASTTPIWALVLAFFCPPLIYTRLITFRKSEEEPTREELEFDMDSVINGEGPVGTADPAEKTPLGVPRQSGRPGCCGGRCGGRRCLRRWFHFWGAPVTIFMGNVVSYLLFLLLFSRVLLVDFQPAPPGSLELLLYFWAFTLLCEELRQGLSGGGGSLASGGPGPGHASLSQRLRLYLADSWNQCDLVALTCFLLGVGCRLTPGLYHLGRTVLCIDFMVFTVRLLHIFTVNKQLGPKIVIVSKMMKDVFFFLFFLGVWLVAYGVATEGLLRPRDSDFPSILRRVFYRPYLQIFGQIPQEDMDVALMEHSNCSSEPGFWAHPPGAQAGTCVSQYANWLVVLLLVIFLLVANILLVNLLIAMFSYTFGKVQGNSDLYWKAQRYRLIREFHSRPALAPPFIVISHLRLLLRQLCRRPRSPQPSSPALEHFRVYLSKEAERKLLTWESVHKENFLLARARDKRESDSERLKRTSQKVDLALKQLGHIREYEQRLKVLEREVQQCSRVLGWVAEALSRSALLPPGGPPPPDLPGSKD
inactive: erlotinib 0.018 | [2] 0.164 | [4] -0.094 | [5] 0.004 | IRAK-1-4 Inhibitor I -0.152

TUBA4A (UniProt C9JQ00)
inactive: [4] -0.18

TFPI isoform 2 (UniProt P10646)
inactive: [1] 0.01 | [3] 0.113 | [6] -0.171

TEC (UniProt P42680)
UniProt P42680, sequence (P42680 whole entry, looked up): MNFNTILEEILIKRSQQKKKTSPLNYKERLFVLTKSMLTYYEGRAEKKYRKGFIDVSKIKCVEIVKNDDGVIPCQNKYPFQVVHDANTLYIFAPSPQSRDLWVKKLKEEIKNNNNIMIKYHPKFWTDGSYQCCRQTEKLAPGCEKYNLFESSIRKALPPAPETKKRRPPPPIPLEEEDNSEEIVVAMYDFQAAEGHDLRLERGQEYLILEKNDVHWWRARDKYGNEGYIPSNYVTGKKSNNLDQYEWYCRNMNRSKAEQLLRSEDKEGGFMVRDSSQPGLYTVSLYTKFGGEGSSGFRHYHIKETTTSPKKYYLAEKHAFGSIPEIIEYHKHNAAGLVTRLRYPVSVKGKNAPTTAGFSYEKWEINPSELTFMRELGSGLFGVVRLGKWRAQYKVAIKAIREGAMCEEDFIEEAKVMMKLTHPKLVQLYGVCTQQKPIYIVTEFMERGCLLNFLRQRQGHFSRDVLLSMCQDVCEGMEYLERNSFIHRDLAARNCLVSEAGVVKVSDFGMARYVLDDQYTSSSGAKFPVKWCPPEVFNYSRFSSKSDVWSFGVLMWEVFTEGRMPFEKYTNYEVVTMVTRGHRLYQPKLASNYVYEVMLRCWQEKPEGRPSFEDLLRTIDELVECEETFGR
inactive: [1] 0.092 | [3] -0.051 | [6] -0.048 | [7] -0.024 | [8] -0.038

TMC1 (UniProt Q8TDI8)
inactive: erlotinib -0.028 | [1] -0.001 | [2] -0.007 | [3] 0.013 | [5] -0.072 | [6] -0.071 | [7] -0.148 | [8] -0.081 | IRAK-1-4 Inhibitor I 0.099

TMEM132A isoform 2 (UniProt Q24JP5)
inactive: erlotinib -0.031 | [2] -0.009 | [5] -0.064 | [7] 0.042 | [8] 0.068 | IRAK-1-4 Inhibitor I 0.101

TM2D3 (UniProt Q9BRN9)
inactive: erlotinib 0.104 | [2] -0.083 | [4] -0.068 | [5] 0.205 | [7] 0.153 | [8] 0.088 | IRAK-1-4 Inhibitor I 0.148

TFPT (UniProt P0C1Z6)
UniProt P0C1Z6, sequence (P0C1Z6 whole entry, looked up): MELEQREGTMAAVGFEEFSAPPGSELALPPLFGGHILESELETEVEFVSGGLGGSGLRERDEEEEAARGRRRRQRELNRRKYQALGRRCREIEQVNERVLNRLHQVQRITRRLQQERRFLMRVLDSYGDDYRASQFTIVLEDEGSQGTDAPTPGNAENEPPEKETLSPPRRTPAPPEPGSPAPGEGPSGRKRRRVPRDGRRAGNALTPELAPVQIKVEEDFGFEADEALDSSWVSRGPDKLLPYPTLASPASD
inactive: erlotinib -0.078 | [2] 0.037 | [4] -0.186

TUBGCP5 (UniProt Q96RT8)
UniProt Q96RT8, sequence (Q96RT8 whole entry, looked up): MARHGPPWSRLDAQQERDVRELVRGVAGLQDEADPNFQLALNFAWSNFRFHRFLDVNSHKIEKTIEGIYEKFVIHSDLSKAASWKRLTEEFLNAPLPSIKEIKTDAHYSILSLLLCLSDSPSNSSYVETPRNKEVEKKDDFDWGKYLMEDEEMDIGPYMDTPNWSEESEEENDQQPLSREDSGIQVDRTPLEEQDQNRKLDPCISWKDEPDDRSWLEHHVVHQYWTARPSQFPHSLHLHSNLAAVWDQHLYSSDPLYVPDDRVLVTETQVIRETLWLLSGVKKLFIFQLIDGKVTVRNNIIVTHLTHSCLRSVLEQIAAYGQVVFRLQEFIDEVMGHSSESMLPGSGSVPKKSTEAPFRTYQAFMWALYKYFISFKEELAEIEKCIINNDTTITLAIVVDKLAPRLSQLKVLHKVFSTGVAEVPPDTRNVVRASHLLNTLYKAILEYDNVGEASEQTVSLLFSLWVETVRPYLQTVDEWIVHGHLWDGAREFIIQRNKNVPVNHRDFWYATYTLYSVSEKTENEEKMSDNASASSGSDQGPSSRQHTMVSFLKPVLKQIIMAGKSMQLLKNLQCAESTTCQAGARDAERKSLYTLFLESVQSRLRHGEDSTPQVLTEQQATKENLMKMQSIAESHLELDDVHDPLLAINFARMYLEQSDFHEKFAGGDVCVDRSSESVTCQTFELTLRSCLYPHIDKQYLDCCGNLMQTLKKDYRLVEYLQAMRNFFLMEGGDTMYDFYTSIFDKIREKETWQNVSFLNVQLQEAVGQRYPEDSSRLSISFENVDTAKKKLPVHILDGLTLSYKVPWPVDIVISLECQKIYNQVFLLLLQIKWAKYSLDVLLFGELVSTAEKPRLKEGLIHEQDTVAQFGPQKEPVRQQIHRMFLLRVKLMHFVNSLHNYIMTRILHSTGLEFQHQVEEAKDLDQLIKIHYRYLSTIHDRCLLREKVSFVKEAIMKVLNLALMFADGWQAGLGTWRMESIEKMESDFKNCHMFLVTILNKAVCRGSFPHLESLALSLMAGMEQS
inactive: [1] 0.001 | [3] -0.026 | [4] 0.024 | [5] 0.013 | [6] 0.01 | [7] -0.003 | [8] -0.043 | IRAK-1-4 Inhibitor I -0.034

TNIK isoform 5 (UniProt Q9UKE5)
inactive: [4] 0.008 | [5] 0.134 | IRAK-1-4 Inhibitor I -0.038

UBN1 (UniProt Q9NPG3)
inactive: [1] 0.032 | [3] -0.056 | [6] 0.051 | [7] 0 | [8] -0.023

UBR4 isoform 4 (UniProt Q5T4S7)
inactive: erlotinib 0.121 | [1] -0.209 | [2] -0.073 | [3] -0.071 | [5] 0.136 | [6] 0.016 | [7] 0.119 | [8] -0.094 | IRAK-1-4 Inhibitor I 0.097

TGFBR1 isoform 2 (UniProt P36897)
inactive: erlotinib 0.042 | [2] -0.069 | [7] 0.14 | [8] -0.102

TEDC1 (UniProt Q86SX3)
UniProt Q86SX3, sequence (Q86SX3 whole entry, looked up): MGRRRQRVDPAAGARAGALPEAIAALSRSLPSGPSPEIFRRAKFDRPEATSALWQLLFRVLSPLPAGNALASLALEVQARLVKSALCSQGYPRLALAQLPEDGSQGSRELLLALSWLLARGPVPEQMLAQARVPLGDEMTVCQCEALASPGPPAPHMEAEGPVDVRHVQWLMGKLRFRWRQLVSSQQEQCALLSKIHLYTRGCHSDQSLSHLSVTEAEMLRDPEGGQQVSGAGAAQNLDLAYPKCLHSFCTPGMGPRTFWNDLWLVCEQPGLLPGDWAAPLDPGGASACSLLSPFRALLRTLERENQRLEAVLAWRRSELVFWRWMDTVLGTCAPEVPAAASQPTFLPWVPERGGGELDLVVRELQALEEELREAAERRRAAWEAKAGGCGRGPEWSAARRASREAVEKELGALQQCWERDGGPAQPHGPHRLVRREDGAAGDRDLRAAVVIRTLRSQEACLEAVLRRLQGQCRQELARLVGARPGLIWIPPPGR
inactive: erlotinib 0.05 | [2] 0.057 | [5] 0.05 | [7] -0.127 | [8] -0.048 | IRAK-1-4 Inhibitor I -0.06

THAP9 (UniProt Q9H5L6)
inactive: [1] 0.019 | [3] -0.015 | [4] 0.01 | [5] 0.028 | [6] -0.042 | [7] -0.092 | [8] 0.098 | IRAK-1-4 Inhibitor I 0.145
